# Measured values taken from PubChem BioAssay (EPA / NIEHS).
# Results filed as inconclusive are left out. More than one record can exist for a structure, and the calls need not agree. Activity calls are given as the source filed them. Rule for the calls: active = hit-call score of the fitted dose curve at least 0.9, where 1 is the maximum; inconclusive = response in the unintended direction; inactive = score below 0.9.
# Assay: TOX21_p53_BLA_p4_viability: Viability Assessment in the Tox21 HCT-116 p53 Agonism Beta-lactamase Assay, Phase 4 (AID 2283597);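 note: hits lower the luminescence signal meaning cytotoxicity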
# Source text: TOX21_p53_BLA_p4 is a cell-based, single-readout assay that uses HCT116, a human intestinal cell line, […] in a 1536-well plate.TOX21_p53_BLA_p4_viability is an assay readout measuring cellular ATP content and detected with CellTiter-Glo Luciferase-coupled ATP quantitation.TOX21_p53_BLA_p4_viability used a type of viability reporter where loss-of-signal activity can be used to understand changes in the cell viability. Furthermore, this assay endpoint can be referred to as a secondary readout, because this assay has produced multiple assay endpoints where this one serves a viability function. To generalize the intended target to other relatable targets, this assay endpoint is annotated to the cell cycle intended target family, where the subfamily is cytotoxicity.
# Thawing Method: Place 14 mL of pre-warmed thaw medium into a 15 mL of conical tub. Remove the vial of cells to be thawed from liquid nitrogen and thaw rapidly by placing at 37C in a water bath with gentle agitation for 1-2 minutes. Decontaminate the vial by wiping with 70% ethanol before opening in a biological safety cabinet. Transfer the vial contents drop-wise into 14 mL of thaw medium in a sterile 15-mL conical tub. Centrifuge cells at 900 rpm for 4 minutes and resuspend in thaw medium. Transfer contents to the T75 tissue culture flask containing Thaw Medium and place flask in a humidified 37C/5% CO2 incubator. Switch to growth medium at first passage.Propagation Method: Aspirate medium, rinse once in DPBS, add 0.25% Trypsin/EDTA and swirl to coat the cell evenly. Add an equal volume of Growth Medium to inactivate Trypsin after 2-3 minutes incubation at 37C. Centrifuge cells at 900 rpm for 4 minutes and resuspend in growth medium. Cell should be passage or fed at least twice a week.Assay Protocol: Harvest cells from culture in growth medium and resuspend in assay medium. 2.2 Dispense 4000 cells/5 uL/well into 1536-well black/clear bottom plates using a Multidrop dispenser. After the cells were incubated at 37C for 5 hours, 23 nL of compounds dissolved in DMSO were transferred to the assay plate by a PinTool resulting in a 217-fold dilution. Incubate the plates for 16 hours at 37C, 5% CO2. Add 1 uL of 6X LiveBLAzer FRET B/G (CCF4-AM) Substrate Mixture to each well using a BioRAPTR dispenser and incubate the plates at room temperature for 2 hours. Measure fluorescence intensity at 460 and 530 nm emission and 405 nm excitation by an Envision detector. Data is expressed as the ratio of 460nm/530nm emissions. Add 4 uL of Cell-titer Glo to each well using BioRAPTR and incubate the plates at room temperature for […]. For cell viability readout that measures cytotoxicity, 4 ul/well of CellTiter-Glo reagent was added into the assay plates using a Flying Reagent Dispenser. After 30 min incubation at room temperature, the luminescence intensity in the plates was measured using a ViewLux plate reader.
SMILES,outcome,AC50
OC(c1ccc(Cl)cc1)(c1cncnc1)c1ccccc1Cl (stereo not given),inactive,
CC(C)C1(C)N=C(c2nc3ccccc3cc2C(=O)O)NC1=O (stereo not given),inactive,
O=C(O)c1nc(Cl)ccc1Cl,inactive,
Oc1ccccc1-c1ccccc1,inactive,
CNC(=S)S,inactive,
N#Cc1nn(-c2c(Cl)cc(C(F)(F)F)cc2Cl)c(N)c1S(=O)C(F)(F)F (stereo not given),inactive,
CC1COC(Cn2cncn2)(c2ccc(Oc3ccc(Cl)cc3)cc2Cl)O1 (stereo not given),,71.1 µM (active)
CCCC1COC(Cn2cncn2)(c2ccc(Cl)cc2Cl)O1 (stereo not given),inactive,
CCCCNC(=O)OCC#CI,inactive,35.9 µM (active)
CCOc1cc(Oc2ccc(C(F)(F)F)cc2Cl)ccc1[N+](=O)[O-],inactive,
Cc1ccc(-c2c(Cl)nc(C#N)n2S(=O)(=O)N(C)C)cc1,,71.9 µM (active)
O=C(O)COc1nc(Cl)c(Cl)cc1Cl,inactive,
COC(=O)C(C)Oc1ccc(Oc2ccc(Cl)cc2Cl)cc1 (stereo not given),inactive,
CCOC(=O)C(Cl)Cc1cc(-n2nc(C)n(C(F)F)c2=O)c(F)cc1Cl (stereo not given),inactive,
N#Cc1cc(Br)c(O)c(Br)c1,inactive,
CNC(=O)ON=CC(C)(C)SC,inactive,
Cc1c(F)c(F)c(COC(=O)C2C(/C=C(\Cl)C(F)(F)F)C2(C)C)c(F)c1F (stereo not given),inactive,
Fc1ccc(Oc2ccnc3cc(Cl)cc(Cl)c23)cc1,inactive,
CC(C)Oc1cc(-n2nc(C(C)(C)C)oc2=O)c(Cl)cc1Cl,inactive,27.7 µM (active)

SMILES,outcome,AC50
CON(C)C(=O)Nc1ccc(Cl)c(Cl)c1,inactive,
CN(C)C(=S)SSC(=S)N(C)C,inactive,
CCON=C(CC)C1=C(O)CC(c2c(C)cc(C)cc2C)CC1=O (stereo not given),inactive,
C=CC1(C)OC(=O)N(c2cc(Cl)cc(Cl)c2)C1=O (stereo not given),inactive,
COC(=O)N(OC)c1ccccc1COc1ccn(-c2ccc(Cl)cc2)n1,inactive,
CCc1nn(C)c(C(=O)NCc2ccc(C(C)(C)C)cc2)c1Cl,,46.1 µM (active)
COc1ccc(C(c2ccc(OC)cc2)C(Cl)(Cl)Cl)cc1,inactive,
N#CC(CCc1ccc(Cl)cc1)(Cn1cncn1)c1ccccc1 (stereo not given),,39.1 µM (active)
C=CCC1=C(C)[C@@H](OC(=O)[C@@H]2[C@@H](C=C(C)C)C2(C)C)CC1=O,inactive,
C=CCC1=C(C)C(OC(=O)C2C(C=C(C)C)C2(C)C)CC1=O (stereo not given),inactive,
CC(Oc1ccc(Cl)cc1Cl)C(=O)O (stereo not given),inactive,
CO/C=C(/C(=O)OC)c1ccccc1Oc1cc(Oc2ccccc2C#N)ncn1,inactive,
O=C(Nc1ccccc1)Nc1ccnc(Cl)c1,inactive,
CCOC(=O)CC(SP(=S)(OC)OC)C(=O)OCC (stereo not given),inactive,
CCCCC(CC)COC(=O)c1ccccc1C(=O)OCC(CC)CCCC (stereo not given),inactive,
C#CCOS(=O)OC1CCCCC1Oc1ccc(C(C)(C)C)cc1 (stereo not given),inactive,70.4 µM (active)
COC(=O)c1ccccc1C(=O)OC,inactive,
CCOP(=S)(OCC)SCn1c(=O)oc2cc(Cl)ccc21,inactive,
